Hits are enriched below; roughly 4.1% of the tested compounds scored in any of these assays.
hgDAF12 agonist: agonists of H. glycines DAF-12 nuclear receptor. 370,000 tested, 1.8% active. AID 687014. HEK293 GAL4-hgDAF12 UAS-luciferase reporter, agonist luminescence; normalized to butyrate control. activation, % at 6.8 µM;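 active = activation above a cutoff set at the mean of all screened compounds plus 3 SD, cut at about 10% in these data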;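 also: 0% = DMSO wells and 100% = sodium butyrate wells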
hcDAF12 agonist: activates DAF-12 receptor from parasite H. contortus; HEK293 hcDAF-12 lit1-tk-luc reporter, luminescence; 0% DMSO, 100% Δ7-dafachronic acid; activation, % at 6.8 µM; 370,000 tested, 1.4% active; AID 652067;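 active = activation above the mean of all tested compounds plus 3 SD, cut at about 5.5% in these data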;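 also: 100% = response to 3 µM Δ7-dafachronic acid high control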
DAX1 inh-1: inhibits human nuclear receptor DAX1. AID 504766. HEK293 Gal4-DAX1 luciferase reporter, luminescence. inhibition, % at 6.75 µM. P51843. 340,000 tested, 0.99% active;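 active = inhibition above the mean over all tested compounds plus 3 SD, cut at about 4.2% in these data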;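 also: 0% = DAX1-transfected cells with DMSO and 100% = empty-vector control cells with DMSO; inhibition shows as a rise in luminescence from relieved DAX1 repression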
Target sequence (P51843 207-470 limits assumed): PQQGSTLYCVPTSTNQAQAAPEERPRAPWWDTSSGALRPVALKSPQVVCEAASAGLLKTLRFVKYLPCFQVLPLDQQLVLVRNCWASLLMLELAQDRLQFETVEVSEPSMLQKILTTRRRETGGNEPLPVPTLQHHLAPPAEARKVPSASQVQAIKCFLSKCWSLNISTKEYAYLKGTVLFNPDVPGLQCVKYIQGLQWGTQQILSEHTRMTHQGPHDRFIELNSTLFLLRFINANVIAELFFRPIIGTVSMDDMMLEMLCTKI
DAX1 inh-2: inhibitors of DAX1 repression of SF-1 activated StAR promoter. HEK293T StAR-luciferase reporter, SF-1/DAX-1 repression relief. inhibition, % at 6.8 µM. 370,000 tested, 1.1% active. AID 652010;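 active = inhibition above the mean over all tested compounds plus 3 SD, cut at about 3.6% in these data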;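 also: 0% = DAX-1 cells with DMSO and 100% = cells lacking DAX-1 with DMSO; higher inhibition means more luminescence from relief of DAX-1 repression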
ssDAF12 agonist: S. stercoralis DAF-12 activation, primary screen. HEK293 ssDAF-12/GRIP1 lit1-tk-luc reporter, luminescence; % of 3 µM dafachronic acid response. activation, % at 6.8 µM. 370,000 tested, 1% active. AID 652126;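 active = activation above the mean over all tested compounds plus 3 SD, cut at about 0.9% in these data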;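 also: 0% = DMSO-only wells and 100% = 3 µM delta7-dafachronic acid wells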
LXRb hcDAF ctr: counter-screen for hcDAF-12 agonists: agonists of human LXR-beta; 3,400 tested, under 10 active; HEK293 Gal4-LXR tk-luc reporter, luminescence, 24 h; normalized: DMSO 0%, positive control 100%; shares compounds with hcDAF12 agonist; AID 743027; activation, % at 6.8 µM;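 active = mean percent activation of the reporter above a cutoff set as the average over tested compounds plus their standard deviation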
Target sequence (P55055 whole entry, looked up, the tested form may be a part): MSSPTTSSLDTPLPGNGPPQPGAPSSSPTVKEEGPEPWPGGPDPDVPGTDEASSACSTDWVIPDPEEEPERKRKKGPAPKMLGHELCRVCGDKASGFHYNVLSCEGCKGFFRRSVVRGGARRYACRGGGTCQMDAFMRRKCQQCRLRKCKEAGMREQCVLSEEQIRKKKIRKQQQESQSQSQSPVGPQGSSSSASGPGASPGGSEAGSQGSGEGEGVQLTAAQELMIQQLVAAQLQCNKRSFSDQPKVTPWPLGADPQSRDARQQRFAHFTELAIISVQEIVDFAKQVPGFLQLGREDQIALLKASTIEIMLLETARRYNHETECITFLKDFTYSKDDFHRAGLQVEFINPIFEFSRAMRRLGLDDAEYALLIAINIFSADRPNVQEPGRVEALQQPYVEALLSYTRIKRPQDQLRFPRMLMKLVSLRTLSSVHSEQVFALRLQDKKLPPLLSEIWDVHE
hcDAF12 conf: hcDAF-12 agonism, confirmation assay; 3,400 tested, 61% active; activation, % at 6.8 µM; AID 743032; shares compounds with hcDAF12 agonist; HEK293 hcDAF-12 lit1-tk-luc reporter, luminescence; % of Δ7-dafachronic acid response;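 active = mean activation across triplicate tests above the threshold derived from the earlier primary screen, cut at about 5.5% in these data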;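 also: 0% = DMSO only wells and 100% = 3 µM Δ7-dafachronic acid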
Starred values were filed as active, the others as inactive; . = not tested or not shown.

SMILES	hgDAF12 agonist	hcDAF12 agonist	DAX1 inh-1	DAX1 inh-2	ssDAF12 agonist	LXRb hcDAF ctr	hcDAF12 conf
Cc1ccc(NC(=O)c2ccc(OCC3CCCO3)cc2)c(C)c1 (stereo not drawn)	0.4	2.2	-0.6	0.2	-0.7	.	.
CC(C)(C)N1Cc2nnn(CC3CCCCC3)c2-c2cc(F)ccc2S1(=O)=O	-3.9	-0.2	.	1.6	-2.3	.	.
COc1ccccc1CNC(=O)C(=O)NCC1CCCN1S(=O)(=O)c1cc(C)ccc1C (stereo not drawn)	-0.7	-1.7	0.2	0.1	-1.0	.	.
Cc1ccc(S(=O)(=O)N2[C@@H](CO)CO[C@H]2CC(=O)c2ccccc2)cc1	1.6	-0.7	.	-0.6	0.7	.	.
Cc1ccc2nc3c(nc2c1)-c1ccccc1C3=O	4.4	11.2*	1.2	0.9	1.4*	0.4	6.2*
COc1ccc(CN(CC#Cc2ccc(C)cc2)C(N)=NC(=O)CCc2ccccc2)c(OC)c1	0.0	1.0	.	-1.6	-0.8	.	.
O=C(c1ccc(Cl)cc1)N1CCCCC(Sc2nnc(-c3ccc4c(c3)OCO4)o2)C1=O (stereo not drawn)	10.4*	6.9*	-1.8	4.2*	0.7	0.0	1.6
N#Cc1ccc(Cl)cc1NC(=O)COC(=O)[C@H](CCC(N)=O)NC(=O)c1ccc(F)cc1	-0.4	9.4*	0.3	0.7	-0.4	-0.3	1.0
O=C(N/N=C/c1c[nH]c2ccccc12)c1sc2ccccc2c1Cl	7.1	9.1*	1.4	0.2	-0.4	0.1	3.7
N/C(=N\NC(=O)Nc1ccccc1)c1ccccn1	4.8	7.7*	.	2.5	0.2	0.1	1.9
COc1ccc2nc(N)sc2c1	4.6	3.3	0.9	0.3	-1.0	.	.
CC(=O)Nc1ccc(C(C#N)=Cc2ccc(N(C)CCC#N)cc2)cc1	-0.4	-4.7	-0.2	-3.4	-1.4	.	.
Nc1c2c(nc3sc4c(c13)CCCC4)-c1ccccc1CC2	9.9	7.6*	2.7	3.3	1.1*	1.9	11.0*
COc1ccc(CN2C(=O)CCCC2(C)c2nnnn2-c2ccc3c(c2)OCCO3)cc1 (stereo not drawn)	-0.5	-0.1	.	-0.7	-1.5	.	.
O=C(Nc1ccc2ccccc2c1)NC1CCCCN(Cc2ccc(Cl)cc2)C1=O (stereo not drawn)	6.1	9.2*	.	-1.0	2.9*	-0.2	0.0
NC(=O)c1sc2nc3c(cc2c1N)CCC3	9.1	-1.3	1.5	0.1	-1.2	.	.
Cc1ccccc1NCc1nc2ccccc2n1C	9.6	8.4*	3.1	3.1	1.0*	1.4	6.2*
O=C(NC1CCCCC1)c1cc(-c2ccc(F)cc2)on1	1.2	4.3	0.4	0.2	-0.3	.	.
CC(C)NC(=O)c1ccc2c3n(nc2c1)-c1ccccc1CO3	9.4	6.9*	-4.5	3.0	0.2	1.6	8.1*
C[C@@H]1[C@@H](c2ccccc2)c2cc3ccccc3nc2-c2nc3ccccc3cc2[C@@H]1C(=O)N1CCCC1	-2.0	0.7	.	-0.4	-0.4	.	.
Cc1ccc(Cl)cc1N1CCN(C(=O)c2cc3c(=O)n(C)c4ccccc4c3n2C)CC1	-1.2	-2.4	-0.6	-0.4	-0.5	.	.
Nc1cc(-c2ccc(Cl)cc2)nn1-c1ccccc1	9.4	1.8	1.5	1.4	-1.2	.	.
COC(=O)[C@@H](CC(C)C)CP(=O)(OC)[C@@H](C)NC(=O)OCc1ccccc1 (stereo partly drawn)	4.6	1.0	.	-1.4	-0.9	.	.
COc1ccc(/C=C2\C(=O)NC(=S)N2C(=O)c2ccc(C)cc2)cc1	8.0	7.4*	0.9	2.0	-0.4	-0.3	0.8
COc1ccc(CC(=O)O/N=C(\N)c2ccc(C)cc2)cc1	5.3	7.7*	2.2	0.2	1.6*	0.2	8.5*
SMILES	hgDAF12 agonist	hcDAF12 agonist	DAX1 inh-1	DAX1 inh-2	ssDAF12 agonist	LXRb hcDAF ctr	hcDAF12 conf
CC(C)CC1c2[nH]c3ccccc3c2CCN1C(=O)c1cnccn1 (stereo not drawn)	4.8	9.6*	.	1.4	0.9*	1.1	12.3*
CCC(C)c1ccc2oc(-c3ccc(NC(=O)c4ncn[nH]4)cc3)nc2c1 (stereo not drawn)	-1.0	-1.2	1.3	-0.1	-1.3	.	.
Cc1ccc(-n2c(SCc3cccc(F)c3)nc3sc4c(c3c2=O)CCCC4)cc1	2.0	-1.5	.	0.2	-1.3	.	.
Nc1ccc2nc(-c3ccccc3)sc2c1	11.1*	9.7*	-3.2	1.6	0.5	1.8	7.1*
CCCOc1ccc(C(=O)NC(=S)Nc2nc3ccccc3s2)cc1	1.5	6.9*	0.7	0.8	0.1	0.0	7.6*
Cc1cccc(/C=C2\CCC(=C3SCCCS3)C2=O)c1	8.8	7.5*	-3.7	2.5	-0.6	1.0	7.6*
COc1ccc(/C=C2\Oc3ccccc3C2=O)cc1	10.4*	7.2*	-2.3	2.4	0.4	1.3	5.3
O=C(O)c1ccccc1C(=O)c1ccc2c(c1)CCC2	0.4	6.9*	-0.7	0.0	-1.5	-0.3	1.0
C=CCn1c(SCc2c(Cl)cccc2Cl)nnc1-c1cccc(C)c1	-4.6	-3.3	.	-2.5	-2.4	.	.
C[C@H]1COc2cccc(N3CCCC3)c2S(=O)(=O)N1C	-1.6	-0.4	.	-0.3	-0.9	.	.
COc1ccccc1C(=O)Nc1ccc(N2CCCCC2)cc1	11.1*	13.1*	3.3	3.5	2.7*	1.1	13.8*
Cc1nc2ccccc2nc(C)c1=NOCc1ccccc1Cl	11.4*	8.7*	1.0	1.0	-0.3	-0.3	-0.8
O=C(Cc1ccccc1[N+](=O)[O-])NCc1ccc2c(c1)OCO2	12.0*	8.8*	1.3	1.9	2.2*	0.6	8.6*
CCOC(=O)C1(Cc2ccccc2Cl)CCN(C(=O)c2cc(C)on2)CC1	7.4	0.0	1.4	0.1	-0.6	.	.
Cc1nc2cc(C(=O)N3CCN(C(=O)C(Cl)Cl)CC3)ccc2n1C1CCCC1	-1.6	0.8	.	-2.7	-1.3	.	.
Cc1cn(CC(=O)NCCc2ccccn2)c(=O)[nH]c1=O	0.2	1.0	0.3	0.8	-0.8	.	.
CN(C)c1ccc(C(=O)OCC(=O)c2cccs2)cc1	20.2*	8.4*	0.9	4.2*	1.1*	1.0	3.8
Cc1ccc(OC(C)C(=O)N2CCc3ccccc32)cc1 (stereo not drawn)	1.1	9.4*	-0.6	0.7	-0.1	-0.1	2.7
COC(=O)[C@H](CC(C)C)N(CCCc1cn(CC2CCCCC2)nn1)S(=O)(=O)c1ccccc1Br	1.1	-5.1	.	-1.8	-1.9	.	.
Cc1ccc(-c2csc(NC(=S)NC(=O)c3cccs3)n2)cc1	2.4	1.7	-0.1	0.1	-1.2	.	.
CCOC(=O)CSc1ccc(-c2nc3ccccc3[nH]2)cn1	5.0	-1.0	1.6	-0.5	-0.9	.	.
CCOC(=O)Nc1ccc2c3c(cccc13)-c1ccccc1-2	7.2	8.2*	1.5	4.2*	0.5	0.1	7.7*
COc1ccc(CCNC(=O)Nc2ccc3c(c2)[C@@]2(CC(=O)N(CC(C)C)C2c2ccccc2)C(=O)N3C)cc1OC (stereo partly drawn)	5.0	-0.6	.	-2.0	-1.2	.	.
NNC(=O)COc1cccc(C(F)(F)F)c1	0.0	0.5	-1.1	0.4	-1.3	.	.
O=C(O)Cn1cc(/C=N/Nc2ccc([N+](=O)[O-])cn2)c2ccccc21	6.8	7.9*	5.4*	0.3	1.4*	-0.1	4.2

High-throughput results (PubChem)
